The campaign covered roughly 340,000 compounds. About 530 (0.16%) were called active. About 2% were inconclusive and are not listed. This is one part of a sample in which actives are shown more often than they occur. A number with no mark means an inactive call. Rule as the data show it: active = activity change below about -80%; inconclusive = between about -30% and that limit; inactive = weaker than that.
Experiment: Small Molecules that selectively kill Giardia lamblia: qHTS;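 also: parasites exposed to compound for two days anaerobically before the ATP read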
Settings: Giardia lamblia trophozoite viability; at 7.66 µM; active compounds read low
Text: Giardia lamblia is a human pathogen afflicting impoverished nations, and the most common cause of outbreaks of diarrhea in the United States. Giardia has been classified by the CDC as a category B bioterrorism organism. The favored anti giardiasis drugs in the US are metronidazole or tinidazole, compounds that have undesirable side effects. Moreover, increasing resistance to drug regimes and recurrence are a concern. It is thus clear that alternative drug treatments are needed.
In a collaboration between the University of Maryland, College Park and the NIH Chemical Genomics Center, a bioluminescence Giardia viability assay based on the trophozoites' ATP content was developed. This assay is suitable for high throughput screening, and miniaturized the assay for compound screening in 1536-well plates. The goal of the project is to screen the Molecular Libraries Small Molecule Repository (MLSMR) for compounds that selectively kill Giardia trophozoites.
NIH Chemical Genomics Center [NCGC]
NIH Molecular Libraries Probe Centers Network [MLPCN]
Assay Submitter (PI): Osnat Herzberg, University of Maryland, College Park, MD.
1. Dispense 2 ul/well media
2. Dispense 23 nl/well compounds
3. Dispense 4 ul/well Giardia trophozoites at a concentration of 100 cells/well
4. Incubate 48 hrs at 37 deg C anaerobically
5. Dispense 4 ul/well ATPLite 1-Step Luminescence assay kit
6. Incubate 15-30 min at room temperature
7. Read luminescence signal on ViewLux plate reader
% is scaled to controls: 0 for no effect and ±100 for the full control effect.

SMILES	activity change
Cc1ccc(-c2nc(=N)sn2Cc2ccccc2)cc1	24.2%
COC(=O)C1=C(C(=O)c2ccc(C)cc2)C(c2ccccc2)n2nnnc2N1 (stereo unspecified)	2.03%
CCOc1nc(NCCN2CCOCC2)nc(Nc2ccc(C)cc2)n1	17.9%
CCCNC(=O)c1onc(CSc2ccc(F)cc2)c1C(=O)NC(C)C	23.4%
COc1cc(SC)ccc1C(=O)Nc1nc(C)cs1	-94.7% (active)
CCN(CC)C(=O)COc1coc(CN2CCN(Cc3ccccc3)CC2)cc1=O	-13.6%
O=C(NCCc1ccco1)c1ccc(OCc2cn3ccccc3n2)cc1	-6.02%
COc1cc(SC)ccc1C(=O)N(Cc1ccccc1)c1ccccc1	-27.1%
C[C@H](NC(=O)C1CCN(S(=O)(=O)c2ccccc2)CC1)C(=O)NCc1ccccc1	10.6%
CC1CC(C)(C)CC2(C1)NC(=O)N(CC(=O)Nc1nccs1)C2=O (stereo unspecified)	7.14%
C/C(CC(=O)Nc1ccc(C)cc1C)=N\NC(=O)C(C)C	-14.4%
CNC(=O)[C@]1(C(F)(F)F)C[C@H](CCc2ccccc2)CCCO1	-0.81%
CN(C(=O)c1cc2c(=O)n3ccccc3nc2s1)C1CCCCC1	9.98%
CCOC(=O)C1CCCN(C(=O)COc2ccc(N(C)S(=O)(=O)c3ccc(C)cc3)cc2)C1 (stereo unspecified)	-1.39%
COc1ccccc1Nc1cc(C(=O)NCCCN(C)C2CCCCC2)c2ccccc2n1	-11.5%
COC(=O)[C@]1(C)N[C@H](c2ccc(-c3ccc(Cl)c(Cl)c3)cc2)[C@@H]2C(=O)N(C)C(=O)[C@@H]21	-3.14%
COc1ccc(-c2nc(=N)sn2-c2ccccc2)cc1	5%
O=C(c1cccc(F)c1)N1CCN(c2ccc([N+](=O)[O-])c3cccnc23)CC1	-82.8% (active)
C=C1CCN(C(CC(C)C)C(=O)NCc2cc(OC)c(OC)c(OC)c2)S(=O)(=O)c2ccccc21 (stereo unspecified)	-2.48%
O=C(O)C1CCC(CNS(=O)(=O)c2ccc(Br)cc2)CC1 (stereo unspecified)	18.6%
COc1ccc(CN(Cc2ccccc2)C(=O)c2ccc(O)cc2)cc1COc1ccc(NC(C)=O)cc1	41.3%
C=CCSc1nnc(N2C(=O)C(O)=C(C(=O)c3ccco3)C2c2ccc(F)cc2)s1 (stereo unspecified)	-13.6%

SMILES	activity change
O=C(NNC(=O)c1ccccc1[N+](=O)[O-])Nc1ccccc1C(F)(F)F	-21.9%
O=C(CN1C(=O)NC2(CCCCCC2)C1=O)NCc1cccs1	-9.8%
COc1ccc(-c2nc3c(c(SCC(=O)Nc4ccc(C(=O)O)cc4)n2)Cc2ccccc2O3)cc1	9.92%
COc1ccc(C2NC(=O)N(C)C(C)=C2[N+](=O)[O-])cc1 (stereo unspecified)	22.3%
Oc1ccc(Br)cc1C1C=C(c2ccc3c(c2)OCO3)NC(c2ccc(Cl)cc2)N1 (stereo unspecified)	-6.54%
CC(C)C(NC(=O)C1CCC(C(C)(C)C)CC1)C(=O)NCCCN1CCCCC1 (stereo unspecified)	-2.26%
Cc1ccc(NC(=O)C(C)OC(=O)Cc2c[nH]c3ccccc23)cc1S(=O)(=O)N1CCOCC1 (stereo unspecified)	-9.72%
CC(C)(C)c1cc(C(=O)N/N=C/c2ccc([N+](=O)[O-])s2)n[nH]1	-93% (active)
CC(C)C(C)NC(=O)COc1nc2ccccc2nc1N(C)C1CCCCC1 (stereo unspecified)	0.279%
COc1ccc(C(=O)Nc2cccc(NC(=O)c3ccc(OC)cc3OC)n2)c(OC)c1	-19%
Cn1c(-c2ccco2)nc2cc3ccccc3cc21	-82.6% (active)
COC(=O)c1ccc(NC(=O)CN(c2ccc(C)cc2)S(=O)(=O)c2c(C)n[nH]c2C)cc1	12.5%
O=[N+]([O-])c1ccc(S(=O)(=O)N2CCN(c3nc(-c4ccccc4)nc4ccccc34)CC2)cc1	-1.14%
Cc1noc(C)c1NC(=O)Nc1ccc2c(c1)C(=O)N([C@H](C)CO)C[C@H](C)[C@@H](CN(C)C(=O)Nc1ccc(C(F)(F)F)cc1)O2	41.7%
CC1C/C(=N/NC(=O)c2cccs2)CC(C)(C)C1 (stereo unspecified)	4.93%
Oc1ccc(Cl)cc1C1C=C(c2ccc3c(c2)OCO3)NC(c2c(F)cccc2Cl)N1 (stereo unspecified)	-23.4%
O=[N+]([O-])/C=C1\CCCCCN1	-16.8%
Cc1cccc(NS(=O)(=O)c2ccc(-c3cnc(C4CC4)o3)cc2)c1	23.1%
Cn1c(SCC(=O)Nc2ccc(Br)cc2F)nnc1-c1ccco1	-12.3%
COc1ccc(C2CC(O)(c3ccccc3)Oc3cc(C)cc(C)c32)cc1 (stereo unspecified)	-2.28%
C=CCCN(C(Cc1ccccc1)C(=O)OC)S(=O)(=O)c1cc(Br)ccc1Br (stereo unspecified)	-13%
c1ccc(-n2ncc(-c3nn[nH]n3)n2)cc1	-10.6%

SMILES	activity change
N#Cc1c(N)nc2c(c1N)CC(C(F)(F)F)O2 (stereo unspecified)	-7.55%
CC(=O)OCC(NC(=O)C(Cc1ccccc1)NC(=O)OC(C)(C)C)C1OC(n2ccc(=O)[nH]c2=O)C(OC(C)=O)C1OC(C)=O (stereo unspecified)	-16.1%
C=CCNC(=O)c1ccc2nc(-c3ccco3)c(-c3ccco3)nc2c1	-26.3%
Cc1ccccc1NCC(=O)N/N=C\c1ccc([N+](=O)[O-])s1	-89.1% (active)
CC(C)C(=O)N1c2ccccc2NC2=C(C(=O)CCC2)C1c1ccc(N(C)C)cc1 (stereo unspecified)	1.62%
COc1ccc(C2Nc3ccc(NC(=O)COC(C)=O)cc3C(=O)N2Cc2ccccc2)cc1COc1ccc(NC(C)=O)cc1 (stereo unspecified)	26.7%
COc1ccc(S(=O)(=O)N2CCN(CC(=O)N3c4ccccc4CC3C)CC2)cc1OC (stereo unspecified)	-6.14%
COc1ccc(S(=O)(=O)N2CCC(C(=O)OCC(=O)c3ccccc3)CC2)cc1[N+](=O)[O-]	-0.271%
Cc1cc(C)cc(OCC(=O)Nc2cc(NC(=O)COc3cc(C)cc(C)c3)cc(C(=O)O)c2)c1	-12.2%
c1ccc(-c2ccc(OCCN3CCOCC3)cc2)cc1	19.5%
O=C(Nc1cccc2cccnc12)C(F)(F)F	11.7%
Cc1nn(CCOc2ccc(Br)cc2)c(C)c1[N+](=O)[O-]	-11%
Cc1noc(NS(=O)(=O)c2ccc(NC(=O)c3oc4ccc(F)cc4c3C)cc2)c1C	6.55%
[O-][n+]1ccc(OCc2ccccc2)cc1	23.2%
Cc1ccc(-c2nnc3ccc(SCC(N)=O)nn23)cc1	5.27%
Cc1ccc(-c2nc3ccccn3c2Nc2ccc(F)cc2)o1	13.3%
O=C1c2ccccc2C(=O)N1c1ccc(S(=O)(=O)N2CCOCC2)c2ccccc12	-26.6%
Cc1ccc2ccc3c(c2n1)NS(=O)(=O)c1ccccc1-3	-5.37%
CCN(CC)CCCNC(=O)c1c(O)c2cc(F)cc3c2n(c1=O)C(C)CC3 (stereo unspecified)	31%
CC(C)c1cc(C(=O)N/N=C/C(Br)=C/c2ccccc2)n[nH]1	15.8%
O=[N+]([O-])c1ccc(C=NN=Cc2ccc([N+](=O)[O-])cc2)cc1	12.5%
C=CCOc1ccc(/C=C/C(=O)OCC(=O)NC(C)c2ccc(F)cc2)cc1 (stereo unspecified)	-21.6%

SMILES	activity change
CCOc1cc2[nH]c(=O)n(CCC(=O)NCc3ccc(OC)cc3)c(=O)c2cc1OCC	-9.64%
CCN(CC)S(=O)(=O)c1cc(C(=O)Nc2cc(S(=O)(=O)N3CCOCC3)ccc2N2CCCC2)ccc1F	-19.1%
CCc1ccc(OCCCn2c(CCCNC(=O)C3CCCCC3)nc3ccccc32)cc1	-7.56%
CC(C)=CCN1CCN(CCCc2ccccc2)CC1CCO (stereo unspecified)	23.8%
COC(=O)C(CC(C)C)NS(=O)(=O)c1cc(Br)ccc1Br (stereo unspecified)	-10.7%
O=C(COc1ccccc1[N+](=O)[O-])N/N=C/c1ccc[nH]1	5.97%
c1ccc2cc3c(NCCN4CCOCC4)ccnc3cc2c1	-97.2% (active)
CCOC(=O)c1cc(OC(=O)c2ccccc2Cl)n(-c2ccccc2)n1	20.6%
Cc1nc(-c2ccccc2)cn2c1nc1ccccc12	7.53%
O=C(/C=C/c1ccc([N+](=O)[O-])o1)NNC(=O)c1ccc(F)cc1	2.18%
COc1ccc2nc(N3C(=O)C(O)=C(C(=O)c4ccco4)C3c3ccco3)sc2c1 (stereo unspecified)	1.49%
CN(c1ccc2nc3ccccc3c(=O)n2n1)C1CCCCC1	-82.4% (active)
O=C(c1ccc2c(=O)n(Cc3ccco3)c(=S)[nH]c2c1)N1CCCC1	4.07%
c1ccc(Cn2nnc3c(N4CCCCC4)ncnc32)cc1	6.21%
Cc1ccc(S(=O)(=O)N2CCN(C(=O)CSc3cc(C)ccc3C)CC2)c(C)c1	-9.03%
CCOCCCNC(=O)C(NC(=O)CNC(=O)c1ccccc1)c1ccc(OC)cc1 (stereo unspecified)	-20.4%
COc1ccc(S(=O)(=O)Nc2cccc3cccnc23)c(N)c1	-6.45%
COc1cccc(C(=O)c2sc3nc(-c4ccccc4)cc(C(F)(F)F)c3c2N)c1	4.39%
COc1cc(Cl)c(C)cc1NC(=O)CSc1nnc(-c2ccco2)n1CC(C)C	6.88%
O=C(ON=C1CCN(S(=O)(=O)c2ccccc2)CC1)c1ccc(Cl)cc1	-18%

— PubChem BioAssay AID540267 (National Center for Advancing Translational Sciences (NCATS), 2011)
